AMA1-RON2 inh = inhibitors of Plasmodium falciparum AMA1-RON2 interaction | Potency, µM (highest dose often 58.2 µM), for the others: at the highest dose activity change, negative = inhibition, actives largely listed as inhibitors | AlphaScreen AMA1-biotinylated RON2 peptide binding | 360,000 compounds, 0.2% hits;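 note: 0% = vehicle wells and -100% = peptide control; nearly all actives have a fitted effect of over 45% in size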
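AMA1 (3D7) with his tag at 25 nM final met compounds first, then biotinylated RON2 peptide at 25 nM; detection used donor plus acceptor beads, 10 µg/mL apiece, read by AlphaScreen after 30 min at room temperature.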
Pf growth 48h = inhibits P. falciparum growth in the first generation, 48 h | P. falciparum luciferase growth in erythrocytes, 48 h | Potency, µM (doses to about 28.7 µM), for inactives: at the top dose activity change, negative = inhibition, usual class: inhibitors | 310,000 compounds, 5.9% hits | AID 504832; note: % is set by controls: 0 for no effect and ±100 for the full control effect
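Compounds are pin-transferred into medium, infected erythrocytes (2% hematocrit, 0.1% parasitemia final) are added, and plates sit one parasite generation at 37 C in 5% CO2. Detection reagent is then added and luminescence measured.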
SARS PLP yeast = inhibitors of SARS-CoV papain-like protease in yeast; S. cerevisiae expressing SARS-CoV PLpro, growth rescue; Potency, µM (top dose mostly 32.9 µM), without a hit: at the top dose activity, positive = growth rescue, usual class: activators; 330,000 compounds, 0.19% hits; calls by dose curve; note: 0% is about no effect; nearly all actives have a fitted effect of over 55% in size
Pf growth 96h = P. falciparum growth inhibition at 96 hours | P. falciparum luciferase reporter growth, 96 h | Potency, µM (series often up to 28.7 µM), for the others: at the top dose activity change, negative = inhibition, most hits filed as inhibitors | 320,000 compounds, 6.9% hits | AID 504834; note: % is set by controls: 0 for no effect and ±100 for the full control effect
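Luminescence readout: decreased luciferase signal marks inhibited growth of reporter-expressing P. falciparum in infected red cells (2% hematocrit, 0.05% parasitemia final), exposed to compound two generations (96 h, 37 C, 5% CO2).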
* = called active by the depositor; ? = inconclusive; nt = not tested or not shown; [ ] = remark or other dose. An excerpt weighted towards active compounds, which were near 9.4% of everything screened. Unless noted, calls come from the whole dose curve; as a rule, active = well fitted curve in the direction sought with a large enough effect; inconclusive = small, poorly fitted or top-dose-only effect, or another doubt; inactive = no such curve, though single readings can be large; an effect the other way counts as inactive or inconclusive. Potency is the fitted concentration of half-maximal effect.

SMILES	AMA1-RON2 inh	Pf growth 48h	SARS PLP yeast	Pf growth 96h
CN1CC(=O)N2[C@H]3c4ccccc4OC[C@@H]3[C@H](c3ccccc3)[C@]2(C)C1=O	-3%	nt	7%	nt
O=C(COC(=O)c1ccc(S(=O)(=O)N2CCOCC2)cc1)Nc1ccccc1F	10%	0%	-4%	-19%
Cc1cccc(C)c1OCCN1C(=O)NC(C)(c2ccccc2)C1=O (configuration not stated)	-17%	-6%	-3%	?
CCN(CC)S(=O)(=O)c1ccc(N2CCCC2)c(NC(=O)c2ccccc2OC)c1	-7%	?	-1%	10µM*
O=C(CSc1nc2ccccc2c(=O)n1-c1ccc(F)cc1)Nc1ccc(C(=O)O)cc1	10%	-20%	0%	-12%
Cc1ccc(Cl)cc1Nc1nc(-c2sc(NC(=O)c3cccc(Cl)c3)nc2C)cs1	nt	?	-2%	?
CC(=O)c1ccc2c(c1)N(CCCN(C)C)c1ccccc1S2	-1%	?	nt	?
CN1CCN(P(=O)(c2ccccc2)c2nc3ccccc3s2)CC1 (configuration not stated)	3%	1%	0%	13µM*
CCc1nc2ccc(C(=O)N3CCN(c4ccccc4F)CC3)cc2nc1CC	-9%	-7%	1%	?
Cc1ccccc1N(C(=O)c1cccs1)c1nc2ccccc2s1	-29%	nt	-16%	?
C[C@@H](NC(=O)c1ncn(Cc2ccccc2)c1C(=O)N[C@H](C)c1ccccc1)c1ccccc1	-1%	13µM*	3%	?
CCn1cnc2c1c(=O)n(CC(=O)N1CCc3ccccc31)c(=O)n2Cc1ccccc1	2%	nt	-6%	?
CCCCCCCCCCCCCCCC[n+]1ccc(/C=N/O)cc1	-8%	2.3µM*	-58%	1.2µM*
COc1cc(/C=C/C(=O)Nc2cc(S(=O)(=O)N3CCOCC3)ccc2N2CCCC2)cc(OC)c1OC	17%	?	0%	-5%
Cc1ccc(COCCN2CCN(S(=O)(=O)c3ccccc3)CCC2=O)cc1	0%	63%	-1%	-7%
CCOc1ccc(S(=O)(=O)N2CCCCC2)cc1NC(=O)C1CSC2(C)CCC(=O)N12 (configuration not stated)	-22%	1µM*	-12%	?
COc1ccc(OCC(=O)Nc2ccccc2N2CCN(C)CC2)cc1	0%	-11%	-4%	-3%
CCCOCC1CC(CCc2nc(=S)[nH][nH]2)C(=O)O1 (configuration not stated)	49%	8%	3%	14%
O=C(CNC(=O)c1ccccc1F)Nc1ccc2c(c1)OCO2	45%	nt	0%	nt
CCOc1ccc(NC(=O)CN(C)C(=O)CN2C(=O)C3CC=CCC3C2=O)cc1OCC (configuration not stated)	-5%	9%	-3%	13%
CN(C)C(=O)CSc1nnc(Cc2ccc3c(c2)OCO3)o1	-1%	33%	0%	25%
OC(Cn1nnc2ccccc21)Cn1c(C(F)(F)F)nc2ccccc21 (configuration not stated)	3%	27%	1%	?
O=C(COc1c(Cl)cc(Cl)cc1Cl)c1ccc(Cl)cc1	4%[2.32 µM]	0%	15%	12µM*
CCOC(=O)c1c(C)[nH]c(C)c1C(=O)COC(=O)/C=C/c1ccc(Cl)cc1	-15%	?	-42%	9.3µM*
CN1CCN(CP(=O)(N2CCOCC2)N2CCOCC2)CC1	40%	-4%	-8%	-23%
SMILES	AMA1-RON2 inh	Pf growth 48h	SARS PLP yeast	Pf growth 96h
Cc1noc(C)c1S(=O)(=O)N1CCCC(C(=O)c2cccc(OC(C)C)c2)C1 (configuration not stated)	7%	?	0%	14%
Cc1ccc(-n2nnnc2CNC(=O)C(=O)c2c[nH]c3ccccc23)cc1C	-5%	nt	nt	nt
O=C(C1CCCCC1)N1CCCC(c2nc3c(nnn3Cc3ccccc3)c(=O)[nH]2)C1 (configuration not stated)	-1%	?	-3%	nt
Cc1ccc(-c2ccnc3c(Cl)c(C)nn23)cc1	5%	3%	-1%	2%
CN(C)S(=O)(=O)c1ccc(NC(=O)C2CCCN(C(=O)c3ccc(Cl)cc3)C2)cc1 (configuration not stated)	-11%	-2%	25%	?
COc1ccc(C2CC(=O)OC3=C2C(=O)CC(C)(C)C3)c(OC)c1 (configuration not stated)	-2%	10µM*	1%	?
COC(=O)NC(=S)Nc1ccc(Oc2ccc(Cl)cc2)c(Cl)c1	27%	?	5%	nt
C[C@]12C(=O)N(c3cccc(Cl)c3)C(=O)N1[C@H]1c3ccccc3OC[C@@H]1[C@H]2c1ccccc1	-3%	0%	-2%	10µM*
O=C(Nc1ccc(S(=O)(=O)Nc2ncccn2)cc1)c1ccc(F)c(S(=O)(=O)N2CCOCC2)c1	-18%	-7%	2%	-16%
Cn1nc(C(=O)Nc2cccnc2)c2ccccc2c1=O	6%	29%	-2%	nt
CCCCCCCNC(=O)C1(CC2CC(c3cccc(Br)c3)=NO2)CCN(C(=O)Cc2ccc(F)cc2)CC1 (configuration not stated)	0%	7.4µM*	2%	10µM*
Cc1ccc(S(=O)(=O)NCc2ccccc2)cc1C(=O)NCc1ccncc1	-7%	nt	nt	nt
COc1ccc(C)cc1N(C(=O)COc1ccccc1)c1nc2ccccc2s1	-9%	10µM*	4%	?
O=C1CNC(=S)N1CCCn1ccnc1	25%	-8%	0%	?
Cc1ccc(S(=O)(=O)Nc2ccc(S(=O)(=O)Nc3nccs3)cc2)c([N+](=O)[O-])c1	-2%	4%	-5%	2.9µM*
O=C(Nc1nccs1)c1cc2sccc2n1Cc1ccc(F)cc1	19%	13µM*	0%	-9%[5.75 µM]
O=c1c2c(nc3c(-c4ccc(Cl)cc4)c[nH]n13)CCC2	48%	10µM*	-5%	-13%
S=C1NC(C23CC4CC(CC(C4)C2)C3)=CC(c2ccc3c(c2)OCO3)N1 (configuration not stated)	7%	4.1µM*	4%	?
O=C(CN(Cc1ccccc1Cl)C(=O)Cn1nnc(-c2cccs2)n1)NCC1CCCO1 (configuration not stated)	2%	7%	?	1.2µM*
COc1ccc(CN2CCNC(=O)C2CC(=O)NC2CCC2)c(OC)c1 (configuration not stated)	-5%	7%	-6%	15µM*
COc1ccc(-c2noc(CCC(=O)NC3CCCCC3)n2)cc1	-3%	25%	13%	12µM*
Cc1ccccc1C(=NC(=O)c1ccccc1)c1ccccc1	-8%	8.3µM*	-25%	6.6µM*
Cc1cc(NCCCO)n2c(nc3ccccc32)c1C#N	11%	10µM*	-17%	?

Assay outcomes (PubChem BioAssay)
